# D1 antag – antagonists of human D1 dopamine receptor; hit rate 3.2% among 360,000; HEK293 TREx D1 cells, calcium flux, dopamine EC80; active compounds read low; activity change, negative = inhibition, % at 10 µM; in the data active means activity change below about -30%; further: on the % scale 0 is the no-effect control and ±100 the full control effect
#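 Kinetic fluorescence of a calcium dye serves as the read-out. D1-expressing Hek293 Trex cells, induced overnight at 30 C, are exposed to compound for 180 s before an EC80 dopamine addition, then read 180 s further.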
# D1 ag – agonists of human D1 dopamine receptor; HEK293 T-REx D1 cells, calcium flux, agonist mode; activation, % at 2 µM; hit rate 1% among 360,000; P21728; AID 504660; further: 0% is about no effect
#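 Inducible HEK293 T-REx D1 cells, force-coupled to calcium signalling, were plated at 4000 cells/well with tetracycline and held overnight at 30 C. After no-wash calcium dye loading, compound-evoked calcium rise over 180 s flagged agonists.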
# TRHR agonist – agonists of human TRH receptor; P34981; TRHR cells, calcium flux fluo-8, FDSS agonist mode; activation, % at 2 µM; hit rate 0.18% among 360,000; AID 493084; further: 0% is about no effect
# Target sequence (P34981 whole entry, looked up): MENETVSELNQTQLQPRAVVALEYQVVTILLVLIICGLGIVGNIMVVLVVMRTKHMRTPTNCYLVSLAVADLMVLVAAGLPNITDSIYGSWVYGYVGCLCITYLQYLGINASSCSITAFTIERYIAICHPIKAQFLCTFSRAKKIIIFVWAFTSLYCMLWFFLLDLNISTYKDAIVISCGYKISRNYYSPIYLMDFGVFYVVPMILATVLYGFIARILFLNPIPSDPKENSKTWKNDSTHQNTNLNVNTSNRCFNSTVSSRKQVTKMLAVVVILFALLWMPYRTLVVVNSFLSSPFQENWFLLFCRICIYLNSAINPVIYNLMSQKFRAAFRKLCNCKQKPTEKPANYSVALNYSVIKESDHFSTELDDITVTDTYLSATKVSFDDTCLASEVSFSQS
#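 Agonist-mode FDSS calcium read (Ex 480/Em 530, 1 s cycles) in 1536-well TRHR cells with fluo-8 dye, after 10-cycle baseline and 23 nL compound addition; TRH at EC20 (10 nM final) added afterwards for the enhancer phase.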
# TRHR enhancer – allosterically enhances the human TRH receptor | P34981 | TRHR cells, fluo-8 calcium fluorescence, EC20 TRH enhancement | enhancement, % at 2 µM | hit rate 0.66% among 360,000 | AID 493056; in the data active means enhancement above about 30%; further: 0% is about no effect
#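 TRHR-expressing cells loaded with fluo-8 calcium dye were read kinetically (ex 480/em 530) during compound addition, then stimulated with an EC20 of TRH (10 nM final). Enhancement of the Gq-mediated intracellular calcium response was scored.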
# D1 potentiator – potentiators of human D1 dopamine receptor | hit rate 0.036% among 360,000 | potentiation, % at 10 µM | HEK293 TREx D1 cells, calcium flux, dopamine EC20 potentiation | P21728; in the data active means potentiation above about 30%; further: 0% is about no effect
# Active calls of the source: *; . = no result given; ! = a repeat was not active. Compounds with a hit are over-represented: about 4.6% of the library has one in this group of screens. Unless noted, no stated cut-off is given here; in the data, active means activation above about 30%; inactive means the rest.
SMILES,D1 antag,D1 ag,TRHR agonist,TRHR enhancer,D1 potentiator
COCC(=O)Nc1nnc(-c2ccc(C(C)(C)C)cc2)s1,-6,34*,6,2,-4
Cc1csc2ncnc(N3CCN(C(=S)Nc4ccc(F)cc4F)CC3)c12,-36*,10,-1,1,-5
COc1ccccc1-c1nc(SCC(=O)NCc2ccc(C)cc2)c2c(=O)n(C)c(=O)n(C)c2n1,-8,0,0,2,-1
Cc1cc2ccccc2n1CCNC(=O)c1ccccc1,-2,43*,-1,4,-12
Cc1ccnc(NC(=O)C2CC(=O)N(Cc3ccccc3)C2)c1 (stereo not given),-44*,22,1,4,1
Cc1ccc(NC(=O)C2CCN(S(=O)(=O)c3ccc4c(c3)NC(=O)C(C)S4)CC2)cc1C (stereo not given),-27,7,0,-3,7
Cc1ccc(CC(=O)Nc2ncc([N+](=O)[O-])s2)cc1,-39*,12,1,-10,-7
Cc1ccc(NS(=O)(=O)c2cccc(C(=O)NCC(c3ccco3)N3CCCC3)c2)cc1 (stereo not given),13,44*,3,3,.
CCOC(=O)c1[nH]c(C)c(C(=O)OCC(=O)NCc2ccc(OC)cc2)c1C,-25,1,-1,-2,1
COc1ccc(N2C(=O)c3ccccc3NC2c2ccc(OC)c(Cn3cc([N+](=O)[O-])cn3)c2)cc1 (stereo not given),-38*,0,-1,-1,-9
CC(OC(=O)CSc1ccc([N+](=O)[O-])cc1)C(=O)NCc1ccccc1 (stereo not given),-55*,19,0,12,-15
COc1ccc(NC(=O)c2ccco2)cc1NC(=O)COc1ccc(Cl)c(C)c1,-5,1,0,19,0
COc1ccc(CCNC(=O)C2(c3cccs3)CCOCC2)cc1,.,1,-1,4,1
CCOC(=O)c1cc(OC(=O)c2cccnc2)n(-c2ccccc2)n1,-39*,0,0,0,6
O=C(NCc1ccccc1)c1nc(S(=O)(=O)Cc2ccc(F)cc2)ncc1Cl,-46*,1,-2,-11,-2
Cc1ccc(CS(=O)(=O)Cc2ccc(C(=O)NCCc3ccc(Cl)cc3)o2)cc1,-6,5,0,-8,0
Cc1cc(C(F)F)n2ncc(C(=O)NCc3ccccc3C(F)(F)F)c2n1,15,6,0,-14,9
c1ccc(COc2ccc(OCCCN3CCCC3)cc2)cc1,-25,26,1,-1,-4
Cc1ccccc1NC(=O)CSc1c(C(C)C)cnc2c1c(=O)n(C)c(=O)n2C,12,1,0,-5,3
COc1ccc(-n2nc(C(=O)Nc3cccc(Cl)c3)c3c4ccccc4n(C)c3c2=O)cc1Cl,-32*,2,0,-1,2
Cc1ccc(NC(=O)CSCc2cc(=O)c3ccccc3[nH]2)c(C)c1,14,-1,0,25,-1
CCOC(=O)c1[nH]c(C)c(CCC(=O)N2CCN(c3cccc(C)c3C)CC2)c1C,-7,2,-1,0,-2
COc1ccccc1N1CCN(CCCNC(=O)Cn2ncc3c([nH]c4ccccc43)c2=O)CC1,-30,0,0,32*!,-13
O=C(Cc1cccc(C(F)(F)F)c1)Nc1cccc(S(=O)(=O)N2CCCC2)c1,-41*,11,-1,-5,-10
Cc1ccc(C(=O)NCc2ccco2)cc1[N+](=O)[O-],-37*,0,0,2,-3
SMILES,D1 antag,D1 ag,TRHR agonist,TRHR enhancer,D1 potentiator
COc1ccc(CCNC(=O)C(=O)NCC2OCCN2S(=O)(=O)c2ccc(OC)cc2)cc1 (stereo not given),-35*,12,-1,1,-7
CCOC(=O)c1ccccc1NC(=O)CSc1ccc(-c2sc(C)nc2C)nn1,-4,3,-1,-6,-4
Cc1ccc(C(=O)Nc2ccc(-n3c(C)nc4ccccc4c3=O)cc2)cc1[N+](=O)[O-],.,18,0,3,2
CNC(=O)c1ccc(Nc2nnc(-c3ccc(C)c(S(=O)(=O)N4CCOCC4)c3)c3ccccc23)cc1,-21,-1,0,-2,0
Cc1oc2c(c1C(=O)c1ccccc1)C(=O)C(=O)c1ccccc1-2,3,5,0,-5,4
Cc1ccc(NC(=S)N2CCC(N(C)CC3CCCO3)CC2)cc1C (stereo not given),-18,-3,0,31*,-8
CCOC(=O)c1c(NC(=O)COc2ccc(Cl)cc2Cl)sc2c1CCCCC2,19,5,0,3,5
Cc1ccc(-c2nc3scc(CCNC(=O)Cc4ccc(Cl)cc4)n3n2)cc1,-5,1,0,-1,-1
Cc1ccc(C(=O)NCC(c2cccnc2)N2CCc3ccccc3C2)cc1C (stereo not given),-31*,3,0,1,-3
Cc1nc(-c2ccc(S(=O)(=O)Nc3ccccc3C)cc2)co1,-23,14,0,3,-7
Cc1cc2nc(-c3cccc(NC(=O)COc4ccc(C(C)C)cc4)c3)oc2cc1C,5,-1,1,1,-2
CC1=CC(C)(C)NC(=S)N1c1ccc(C)cc1C,-22,4,-1,-5,-5
COc1ccccc1OCCNC(=O)Cc1ccc(Cl)c(Cl)c1,-34*,4,-3,-5,-3
O=C(Nc1cc(Cl)ccc1-n1cncn1)c1cncc(Br)c1,-45*,-2,0,11,-10
Cc1nn(C)c(Cl)c1NC(=O)OCc1ccc(F)cc1,-61*,27,-1,8,-10
CNS(=O)(=O)c1cn(CC(=O)N2CCN(c3ccccc3F)CC2)cc1S(=O)(=O)NC,-6,2,-1,2,0
COc1cc2ccccc2cc1C(=O)OCC(=O)NC1CCS(=O)(=O)C1 (stereo not given),-33*,2,0,-7,-8
CCC1CN(C(=O)Nc2cccc3c2CCCC3)c2cc(C)ccc2O1 (stereo not given),-60*,0,0,-2,-2
Cc1oc2cc(O)ccc2c(=O)c1Oc1ccc(F)cc1,7,2,-1,6,-3
COc1cc2nc(CN(C)Cc3ccc(Cl)cc3)[nH]c(=O)c2cc1OC,19,4,1,-2,3
N#Cc1c(-c2ccc3c(c2)OCO3)csc1N,2,4,0,0,-8
CC(C)(C)c1ccc(C(=O)NCCCN2CCN(CCCNC(=O)c3ccc(C(C)(C)C)cc3)CC2)cc1,-30*,24,1,7,-7
CCCCCOC(=O)NCC(O)c1ccccc1 (stereo not given),-34*,7,0,-1,-3
CSc1nnc(NC(=O)c2cc(=O)c3cc(C)c(C)cc3o2)s1,3,0,0,-2,-2
O=C(NCCCN1CCCCC1)c1ccc2c(=O)n(CCc3ccccc3)c(=O)[nH]c2c1,-46*,1,1,1,-8
N#Cc1ccc(-c2cccs2)nc1SCC(=O)Nc1cccc(C(F)(F)F)c1,6,4,1,1,0

# Assay outcomes (PubChem)
